In the supplement of paper PMC10849652:
The full data set covers some 7,900 targets. This sample favours those with a hit. About 0.6% of all pairs of compound and target were hits.

Tests used:
Assay in all cases: log2 fold change, soluble protein after heating vs DMSO (PISA); higher = thermal stabilisation; K562 cells, 10 uM, 30 min; active = over 0.2 and 3.5 SD of the protein, either way, in both replicates (recomputed)
[1] = compound: CS(=O)(=O)c1ccc(-c2cnc(N)c(C(=O)Nc3ccccc3)n2)cc1
Method in brief: (§1)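 Thermal stability values are relative to control samples and come from duplicates. They are expressed as log2 fold changes. For measurement, K562 cells (2×10^6 cells/mL) received 10 μM compound for 30 min, and aliquots were heated for 3 min over 48°C-58°C, pooled, and extracted at 4°C in PBS with 0.5% NP-40. Soluble protein, the supernatant after 21,000xg for 90 min, was quantified by TMTpro 16plex LC-MS/MS with equalised channel sums.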

[2] = compound: C[C@@H](Oc1cc(-c2cnn(C3CCNCC3)c2)cnc1N)c1c(Cl)ccc(F)c1Cl [crizotinib]
Method in brief: as §1

[3] = compound: C[C@@H]1COCCN1C2=NC(=NC(=C2)C3(CC3)S(=O)(=O)C)C4=C5C=CNC5=CC=C4
Method in brief: as §1

[4] = compound: C[C@H](C1=CC=C(C=C1)C(=O)NC2=C3C=CNC3=NC=C2)N
Method in brief: as §1

[5] = compound: C[C@H](Nc1ncnc2nc[nH]c12)c1cc2cccc(Cl)c2c(=O)n1-c1ccccc1 [duvelisib]
Method in brief: as §1

[6] = compound: Cc1cc(Nc2cc(CN3CCOCC3)c3nc(C)c(Cc4ccc(Cl)cc4F)n3n2)n[nH]1 [gandotinib]
Method in brief: as §1

[7] = compound: Cc1cc(Nc2cc(N3CCN(C)CC3)nc(Sc3ccc(NC(=O)C4CC4)cc3)n2)n[nH]1 [tozasertib]
Method in brief: as §1

[8] = compound: Cc1cc(SCc2sc(-c3ccc(C(F)(F)F)cc3)nc2C)ccc1OCC(=O)O
Method in brief: as §1

[9] = compound: Cc1ccc(-n2nc(C(C)(C)C)cc2NC(=O)Nc2ccc(OCCN3CCOCC3)c3ccccc23)cc1 [doramapimod]
Method in brief: as §1

[10] = compound: Cc1ccc(C(=O)N(CCCN)[C@@H](c2nc3cc(Cl)ccc3c(=O)n2Cc2ccccc2)C(C)C)cc1 [ispinesib]
Method in brief: as §1

Measured: log2 fold change

EXOC5 (UniProt O00471)
Chain of UniProt O00471 (O00471 whole entry, looked up): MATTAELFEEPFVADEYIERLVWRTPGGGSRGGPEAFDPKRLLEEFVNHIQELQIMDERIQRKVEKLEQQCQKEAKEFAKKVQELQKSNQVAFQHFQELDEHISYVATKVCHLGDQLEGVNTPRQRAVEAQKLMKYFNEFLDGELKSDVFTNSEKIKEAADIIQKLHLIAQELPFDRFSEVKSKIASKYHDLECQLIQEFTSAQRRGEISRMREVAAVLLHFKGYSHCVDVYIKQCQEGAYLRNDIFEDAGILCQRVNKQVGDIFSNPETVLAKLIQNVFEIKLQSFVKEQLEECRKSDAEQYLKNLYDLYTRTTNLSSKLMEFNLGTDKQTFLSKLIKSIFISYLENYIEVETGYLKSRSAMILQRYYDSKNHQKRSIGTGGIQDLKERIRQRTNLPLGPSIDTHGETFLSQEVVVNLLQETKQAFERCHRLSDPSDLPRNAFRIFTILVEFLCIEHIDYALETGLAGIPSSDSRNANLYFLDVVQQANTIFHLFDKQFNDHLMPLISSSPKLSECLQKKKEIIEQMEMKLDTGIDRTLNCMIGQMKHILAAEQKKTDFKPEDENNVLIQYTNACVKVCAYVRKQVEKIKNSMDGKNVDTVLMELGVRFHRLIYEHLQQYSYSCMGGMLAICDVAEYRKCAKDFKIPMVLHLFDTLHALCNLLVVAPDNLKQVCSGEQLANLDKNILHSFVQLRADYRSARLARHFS
active: [2] -0.279 | [10] -0.342
inactive: [1] -0.02 | [3] -0.017 | [4] 0.015 | [5] 0.005 | [6] -0.129 | [7] 0.014 | [8] 0.101 | [9] 0.008

EIF2S3 (UniProt P41091)
active: [3] -0.219
inactive: [1] -0.071 | [2] -0.014 | [4] 0.053 | [5] -0.037 | [6] 0.077 | [7] -0.031 | [8] 0.014 | [9] 0.038 | [10] -0.088

ECPAS (UniProt Q5VYK3)
inactive: [1] 0 | [2] -0.18 | [3] 0.01 | [4] 0.081 | [5] 0.024 | [6] -0.115 | [7] 0.048 | [8] 0.099 | [9] -0.032 | [10] -0.016

F5 (UniProt P12259)
inactive: [1] 0.081 | [2] 0.257 | [3] -0.064 | [4] 0.057 | [5] -0.036 | [6] 0.023 | [7] 0.004 | [8] 0.223 | [9] 0.019 | [10] 0.055

EXOC1 (UniProt Q9NV70)
active: [10] -0.472
inactive: [1] -0.036 | [2] -0.336 | [3] -0.007 | [4] 0.174 | [5] -0.013 | [6] -0.179 | [7] -0.016 | [8] 0.067 | [9] 0.138

EEF1G isoform 2 (UniProt P26641)
inactive: [1] 0.011 | [2] 0.015 | [3] -0.028 | [4] 0.006 | [5] -0.011 | [6] -0.061 | [7] 0.046 | [8] 0.061 | [9] -0.013 | [10] 0.061

DCAF10 (UniProt Q5QP82)
inactive: [1] 0.036 | [2] 0.007 | [3] 0.037 | [4] 0.017 | [5] -0.046 | [6] -0.15 | [7] 0.007 | [8] -0.098 | [9] 0.055 | [10] -0.059

DDX4 (UniProt Q9NQI0)
Chain of UniProt Q9NQI0 (Q9NQI0 whole entry, looked up): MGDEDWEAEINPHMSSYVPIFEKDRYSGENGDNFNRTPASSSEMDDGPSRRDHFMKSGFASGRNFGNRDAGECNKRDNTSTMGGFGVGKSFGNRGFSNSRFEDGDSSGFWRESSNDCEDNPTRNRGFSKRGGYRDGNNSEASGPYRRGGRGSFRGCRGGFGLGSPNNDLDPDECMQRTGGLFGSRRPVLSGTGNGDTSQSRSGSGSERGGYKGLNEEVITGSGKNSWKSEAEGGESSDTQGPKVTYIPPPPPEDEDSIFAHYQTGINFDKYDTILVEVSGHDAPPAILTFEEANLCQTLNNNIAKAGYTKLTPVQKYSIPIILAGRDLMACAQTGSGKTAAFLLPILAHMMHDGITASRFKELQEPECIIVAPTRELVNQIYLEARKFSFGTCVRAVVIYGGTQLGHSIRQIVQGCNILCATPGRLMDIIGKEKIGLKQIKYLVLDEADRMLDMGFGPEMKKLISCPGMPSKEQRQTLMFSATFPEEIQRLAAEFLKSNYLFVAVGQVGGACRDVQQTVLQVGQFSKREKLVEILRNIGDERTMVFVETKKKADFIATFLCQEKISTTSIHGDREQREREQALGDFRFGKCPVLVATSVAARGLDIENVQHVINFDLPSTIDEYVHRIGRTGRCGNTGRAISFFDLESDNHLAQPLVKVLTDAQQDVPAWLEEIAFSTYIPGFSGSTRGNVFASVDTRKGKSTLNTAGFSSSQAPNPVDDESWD
inactive: [1] 0 | [2] 0.018 | [3] 0.013 | [4] 0.544 | [5] 0.265 | [6] 0.112 | [7] -0.042 | [8] -0.232 | [9] -0.021 | [10] -0.529

DHPS (UniProt P49366)
inactive: [1] 0.015 | [2] -0.008 | [3] 0.043 | [4] -0.047 | [5] 0.059 | [6] 0.032 | [7] -0.046 | [8] -0.054 | [9] 0.051 | [10] 0.067

CTSC (UniProt P53634)
inactive: [1] 0.042 | [2] -0.037 | [3] -0.015 | [4] -0.062 | [5] 0.018 | [6] 0 | [7] 0.063 | [8] -0.047 | [9] 0.013 | [10] -0.057

DBT (UniProt P11182)
Chain of UniProt P11182 (P11182 whole entry, looked up): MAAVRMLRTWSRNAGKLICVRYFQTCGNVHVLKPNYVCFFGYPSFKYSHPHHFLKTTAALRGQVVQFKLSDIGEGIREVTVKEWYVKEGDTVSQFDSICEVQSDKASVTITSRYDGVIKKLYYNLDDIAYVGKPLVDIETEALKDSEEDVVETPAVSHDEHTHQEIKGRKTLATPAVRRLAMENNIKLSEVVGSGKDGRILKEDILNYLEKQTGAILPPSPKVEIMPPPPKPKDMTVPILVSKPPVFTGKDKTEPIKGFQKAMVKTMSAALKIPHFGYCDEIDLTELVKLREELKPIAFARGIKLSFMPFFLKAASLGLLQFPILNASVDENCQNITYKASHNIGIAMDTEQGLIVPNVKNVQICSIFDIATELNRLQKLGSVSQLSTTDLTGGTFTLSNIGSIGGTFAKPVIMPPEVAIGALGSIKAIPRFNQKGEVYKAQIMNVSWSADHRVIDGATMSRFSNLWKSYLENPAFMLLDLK
inactive: [1] -0.024 | [2] -0.01 | [3] -0.014 | [4] 0.054 | [5] 0.04 | [6] 0.005 | [7] 0.038 | [8] -0.042 | [9] 0.029 | [10] 0.009

E2F4 (UniProt Q16254)
inactive: [1] 0.04 | [2] -0.029 | [3] 0.024 | [4] -0.095 | [5] 0.027 | [6] -0.034 | [7] 0.086 | [8] -0.019 | [9] 0.024 | [10] -0.103

DFFB (UniProt O76075)
inactive: [1] 0.018 | [2] 0.072 | [3] 0.012 | [4] 0.106 | [5] 0.037 | [6] -0.017 | [7] -0.123 | [8] -0.012 | [9] -0.021 | [10] -0.006

EXOC4 (UniProt Q96A65)
Chain of UniProt Q96A65 (Q96A65 whole entry, looked up): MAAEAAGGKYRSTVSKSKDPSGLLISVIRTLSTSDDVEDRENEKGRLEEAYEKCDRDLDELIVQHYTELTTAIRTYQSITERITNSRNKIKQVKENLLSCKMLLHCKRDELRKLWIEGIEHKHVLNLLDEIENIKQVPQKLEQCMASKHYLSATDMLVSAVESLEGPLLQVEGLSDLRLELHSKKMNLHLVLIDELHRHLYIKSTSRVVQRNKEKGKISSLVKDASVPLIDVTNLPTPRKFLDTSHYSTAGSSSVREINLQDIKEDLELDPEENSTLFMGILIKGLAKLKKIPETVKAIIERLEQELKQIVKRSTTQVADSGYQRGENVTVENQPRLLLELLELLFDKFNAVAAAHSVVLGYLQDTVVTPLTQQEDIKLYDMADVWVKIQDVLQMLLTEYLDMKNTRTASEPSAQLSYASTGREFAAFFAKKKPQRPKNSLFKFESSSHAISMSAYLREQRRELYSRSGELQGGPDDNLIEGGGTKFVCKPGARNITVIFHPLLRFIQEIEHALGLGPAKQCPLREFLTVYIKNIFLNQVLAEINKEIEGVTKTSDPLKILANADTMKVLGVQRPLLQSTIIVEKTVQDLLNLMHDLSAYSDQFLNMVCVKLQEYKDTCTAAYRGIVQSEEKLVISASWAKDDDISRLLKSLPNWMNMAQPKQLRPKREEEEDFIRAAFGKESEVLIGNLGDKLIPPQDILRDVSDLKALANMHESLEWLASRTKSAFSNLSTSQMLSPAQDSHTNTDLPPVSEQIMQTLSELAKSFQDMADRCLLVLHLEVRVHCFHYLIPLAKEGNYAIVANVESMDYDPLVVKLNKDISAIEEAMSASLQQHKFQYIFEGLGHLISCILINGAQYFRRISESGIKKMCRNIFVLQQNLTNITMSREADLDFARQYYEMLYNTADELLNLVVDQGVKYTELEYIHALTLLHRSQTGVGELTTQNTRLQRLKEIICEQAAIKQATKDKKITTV
inactive: [1] 0.003 | [2] -0.275 | [3] -0.099 | [4] 0.098 | [5] -0.028 | [6] -0.068 | [7] 0.041 | [8] 0.162 | [9] 0.016 | [10] -0.29

DIP2A (UniProt Q14689)
inactive: [1] -0.094 | [2] 0.087 | [3] 0.159 | [4] -0.01 | [5] 0.071 | [6] 0.023 | [7] -0.077 | [8] 0.081 | [9] 0.141 | [10] 0.01

DBN1 isoform 3 (UniProt Q16643)
Chain of UniProt Q16643 (Q16643 whole entry, looked up): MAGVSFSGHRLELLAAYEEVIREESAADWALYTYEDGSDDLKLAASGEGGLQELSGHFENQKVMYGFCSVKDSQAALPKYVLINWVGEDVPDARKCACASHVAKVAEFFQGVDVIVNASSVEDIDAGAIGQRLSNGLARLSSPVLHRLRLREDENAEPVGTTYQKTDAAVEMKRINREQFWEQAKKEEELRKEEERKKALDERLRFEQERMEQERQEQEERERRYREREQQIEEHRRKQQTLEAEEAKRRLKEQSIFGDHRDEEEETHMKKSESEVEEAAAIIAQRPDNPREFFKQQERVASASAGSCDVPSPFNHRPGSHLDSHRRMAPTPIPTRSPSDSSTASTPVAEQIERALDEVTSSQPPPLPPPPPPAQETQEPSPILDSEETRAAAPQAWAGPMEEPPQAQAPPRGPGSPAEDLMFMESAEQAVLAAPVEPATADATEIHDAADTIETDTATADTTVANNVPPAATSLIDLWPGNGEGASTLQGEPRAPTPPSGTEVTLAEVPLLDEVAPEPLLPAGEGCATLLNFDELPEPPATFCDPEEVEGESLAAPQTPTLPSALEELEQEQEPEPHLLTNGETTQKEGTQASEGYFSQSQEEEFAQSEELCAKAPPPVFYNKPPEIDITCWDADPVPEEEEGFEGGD
inactive: [1] -0.063 | [2] 0.088 | [3] -0.075 | [4] 0.044 | [5] -0.097 | [6] -0.009 | [7] 0.158 | [8] -0.02 | [9] 0.02 | [10] 0.071

FAM118A (UniProt Q9NWS6)
inactive: [1] -0.028 | [2] -0.112 | [3] 0.044 | [4] 0.036 | [5] -0.006 | [6] -0.44 | [7] -0.088 | [8] 0.097 | [9] -0.02 | [10] 0.034

DCTN1 isoform 4 (UniProt Q14203)
inactive: [1] -0.013 | [2] -0.112 | [3] 0.015 | [4] 0.131 | [5] -0.045 | [6] 0.016 | [7] 0.037 | [8] 0.111 | [9] 0.088 | [10] -0.141

DNAJC7 (UniProt Q99615)
Chain of UniProt Q99615 (Q99615 whole entry, looked up): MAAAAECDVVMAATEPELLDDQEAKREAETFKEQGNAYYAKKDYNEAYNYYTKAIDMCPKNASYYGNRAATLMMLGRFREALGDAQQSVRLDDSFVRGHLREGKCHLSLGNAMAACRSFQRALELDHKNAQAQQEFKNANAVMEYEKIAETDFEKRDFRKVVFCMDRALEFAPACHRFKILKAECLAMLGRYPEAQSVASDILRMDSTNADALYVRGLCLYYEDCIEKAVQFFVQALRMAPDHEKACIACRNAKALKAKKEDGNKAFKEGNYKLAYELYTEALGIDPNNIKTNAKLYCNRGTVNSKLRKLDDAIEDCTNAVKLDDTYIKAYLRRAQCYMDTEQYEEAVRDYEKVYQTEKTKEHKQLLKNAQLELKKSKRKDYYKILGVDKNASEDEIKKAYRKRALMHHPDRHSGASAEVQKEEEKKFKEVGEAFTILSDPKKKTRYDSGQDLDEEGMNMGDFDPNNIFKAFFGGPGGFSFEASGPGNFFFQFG
inactive: [1] 0.027 | [2] -0.014 | [3] 0.048 | [4] -0.028 | [5] 0.019 | [6] -0.088 | [7] -0.021 | [8] 0.095 | [9] -0.057 | [10] 0.001

CYP51A1 (UniProt Q16850)
inactive: [1] 0.028 | [2] 0.12 | [3] -0.162 | [4] 0.147 | [5] -0.075 | [6] -0.111 | [7] -0.031 | [8] 0 | [9] 0.156 | [10] 0.117

DDB1 (UniProt Q16531)
inactive: [1] 0.005 | [2] 0.033 | [3] 0.026 | [4] -0.039 | [5] 0.02 | [6] -0.028 | [7] -0.013 | [8] -0.037 | [9] -0.033 | [10] 0.009

EEF1D isoform 2 (UniProt P29692)
Chain of UniProt P29692 (P29692 whole entry, looked up): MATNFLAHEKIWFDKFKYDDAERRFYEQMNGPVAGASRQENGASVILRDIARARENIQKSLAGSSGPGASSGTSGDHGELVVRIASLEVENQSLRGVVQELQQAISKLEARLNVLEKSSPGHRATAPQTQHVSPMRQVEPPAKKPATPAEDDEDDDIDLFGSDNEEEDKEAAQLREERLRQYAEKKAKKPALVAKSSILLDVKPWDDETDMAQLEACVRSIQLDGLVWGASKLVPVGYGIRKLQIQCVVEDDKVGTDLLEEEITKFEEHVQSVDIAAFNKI
inactive: [1] 0.043 | [2] 0.004 | [3] -0.028 | [4] 0.066 | [5] -0.011 | [6] -0.057 | [7] 0.038 | [8] 0.04 | [9] 0.026 | [10] -0.055

FAM114A2 (UniProt Q9NRY5)
inactive: [1] -0.005 | [2] -0.197 | [3] 0.026 | [4] -0.026 | [5] 0.014 | [6] -0.06 | [7] 0.002 | [8] 0.011 | [9] -0.052 | [10] -0.096

ELOVL1 (UniProt Q9BW60)
Chain of UniProt Q9BW60 (Q9BW60 whole entry, looked up): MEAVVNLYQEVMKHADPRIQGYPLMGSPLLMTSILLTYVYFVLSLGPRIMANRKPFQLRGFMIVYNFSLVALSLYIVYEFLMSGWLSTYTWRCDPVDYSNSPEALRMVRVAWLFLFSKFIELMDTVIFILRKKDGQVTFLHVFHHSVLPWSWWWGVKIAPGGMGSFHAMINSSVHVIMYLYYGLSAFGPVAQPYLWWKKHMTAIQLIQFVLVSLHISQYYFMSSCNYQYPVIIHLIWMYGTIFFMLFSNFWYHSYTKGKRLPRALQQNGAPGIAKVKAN
inactive: [1] 0.082 | [2] -0.182 | [3] -0.065 | [4] -0.14 | [5] 0.124 | [6] -0.206 | [7] -0.003 | [8] 0.078 | [9] -0.082 | [10] -0.297

FAM160B1 (UniProt Q5W0V3)
inactive: [1] 0.015 | [2] -0.119 | [3] 0.06 | [4] -0.003 | [5] 0.117 | [6] -0.217 | [7] 0.003 | [8] 0.049 | [9] -0.018 | [10] -0.125

DMAC1 (UniProt Q96GE9)
inactive: [1] 0.023 | [2] 0.034 | [3] 0.037 | [4] 0.005 | [5] 0.166 | [6] -0.087 | [7] -0.153 | [8] -0.22 | [9] 0.066 | [10] -0.108

CTSV (UniProt O60911)
Chain of UniProt O60911 (O60911 whole entry, looked up): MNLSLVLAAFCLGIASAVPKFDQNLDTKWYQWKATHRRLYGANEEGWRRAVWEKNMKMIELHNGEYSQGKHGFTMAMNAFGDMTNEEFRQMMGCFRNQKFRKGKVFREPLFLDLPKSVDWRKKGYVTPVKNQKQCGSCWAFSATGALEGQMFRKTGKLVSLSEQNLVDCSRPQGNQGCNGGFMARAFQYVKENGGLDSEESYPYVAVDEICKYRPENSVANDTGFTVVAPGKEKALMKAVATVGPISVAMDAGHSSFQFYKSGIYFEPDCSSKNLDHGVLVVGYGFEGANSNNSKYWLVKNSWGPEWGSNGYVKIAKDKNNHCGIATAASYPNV
active: [2] -1.59 | [10] -0.453
inactive: [1] 0.073 | [3] 0.099 | [4] -0.01 | [5] -0.039 | [6] -0.334 | [7] -0.031 | [8] -0.04 | [9] -0.005

CUX1 isoform 2 (UniProt Q13948)
inactive: [1] -0.217 | [2] -0.063 | [3] 0.029 | [4] -0.063 | [5] 0.029 | [6] -0.046 | [7] -0.029 | [8] 0.002 | [9] -0.015 | [10] -0.008

FADS3 (UniProt Q9Y5Q0)
active: [10] -0.311
inactive: [1] 0.042 | [2] -0.237 | [3] 0.198 | [4] 0.055 | [5] 0.079 | [6] -0.058 | [7] -0.042 | [8] 0.073 | [9] -0.013

DTYMK (UniProt P23919)
inactive: [1] 0.046 | [2] -0.146 | [3] 0 | [4] -0.022 | [5] 0.094 | [6] -0.217 | [7] -0.109 | [8] -0.009 | [9] -0.025 | [10] 0.032
